This is a sample that favours compounds with a hit; in the whole collection about 3.9% have one here.
NTR1 ag: activates human neurotensin receptor 1. P30989. NTR1-U2OS beta-arrestin-GFP spot imaging, agonist mode. activation, % at 20 µM. hit rate 0.17% among 330,000;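 active = activation at or above 40% of the spot to cytoplasm intensity ratio, with at least 20 cells analyzed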;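 note: 0% = DMSO without peptide and 100% = 100 nM NTR1 peptide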
Target sequence (P30989 whole entry, looked up): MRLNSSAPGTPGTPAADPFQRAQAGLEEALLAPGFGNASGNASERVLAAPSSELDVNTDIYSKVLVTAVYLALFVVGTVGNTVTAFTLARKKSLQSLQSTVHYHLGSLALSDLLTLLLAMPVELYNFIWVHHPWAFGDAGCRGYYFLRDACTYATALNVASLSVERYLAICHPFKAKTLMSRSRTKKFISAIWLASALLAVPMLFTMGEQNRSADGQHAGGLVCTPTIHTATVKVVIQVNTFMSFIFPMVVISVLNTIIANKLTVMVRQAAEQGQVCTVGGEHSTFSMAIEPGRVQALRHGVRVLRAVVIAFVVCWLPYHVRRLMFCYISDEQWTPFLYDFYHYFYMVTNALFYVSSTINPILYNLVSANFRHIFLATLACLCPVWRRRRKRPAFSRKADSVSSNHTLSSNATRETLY
UBC9 SUMO inh: SUMOylation inhibition; HTRF SUMOylation assay, SAE1/SAE2 + UBC9, in vitro; inhibition, % at 35 µM; hit rate 0.36% among 290,000; in the data active = inhibition above about 50%, passing the limit was not always enough
Target sequence (P63279 whole entry, looked up): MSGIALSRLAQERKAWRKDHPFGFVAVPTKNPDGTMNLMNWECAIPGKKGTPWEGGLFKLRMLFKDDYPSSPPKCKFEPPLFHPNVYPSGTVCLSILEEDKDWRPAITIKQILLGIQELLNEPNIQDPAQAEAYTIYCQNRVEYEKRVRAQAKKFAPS
ALR H2O2 inh: inhibitors of human sulfhydryl oxidase ALR; AID 485317; hit rate 3.8% among 290,000; P55789; inhibition, % (test concentration not listed); purified ALR, DTT oxidation, H2O2 HRP-luminol luminescence;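 active = mean replicate inhibition above about 79%, with every replicate also reaching it, limit read from the data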
H9c2 protect: protects H9c2 cardiomyocytes from peroxide injury; H2O2 injury protection, ATPLite, 2 h; protection from H2O2 cell death, % at 20 µM; hit rate 0.63% among 360,000; AID 588492;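 active = compounds giving at least 50% protection of heart cells from peroxide-induced death in the single-dose screen, raw or plate-pattern-corrected value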;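 note: 0% = DMSO wells with peroxide and 100% = DMSO wells without peroxide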
Starred values were filed as active, the others as inactive.

Screening CCc1nn(C)c(-c2n[nH]c(=S)n2N)c1Cl returned NTR1 ag 0, UBC9 SUMO inh 4, ALR H2O2 inh 91* and H9c2 protect 8.
`Cc1ccc(CNCC(=O)Nc2ccc(N3CCOCC3)cc2)cc1` gave NTR1 ag -2, UBC9 SUMO inh -7, ALR H2O2 inh 99* and H9c2 protect 3.
CC(C)(C)OC(=O)C[C@@H]1C/C=C\C[C@@H](CC(=O)N(CCO)Cc2ccccc2)C(=O)NC[C@@H](c2ccccc2)OC1=O was read as NTR1 ag 5, ALR H2O2 inh -10 and H9c2 protect 16.
CN(C(=O)COC(=O)c1ccccc1SCC(=O)N1CCCC1)C1CCS(=O)(=O)C1 (stereo not given) was read as NTR1 ag 0, UBC9 SUMO inh 27, ALR H2O2 inh 5 and H9c2 protect 0.
`Cc1ccc2nc(-c3ccccn3)c(Nc3ccccc3C)n2c1` gave NTR1 ag 6, UBC9 SUMO inh -21, ALR H2O2 inh 98* and H9c2 protect -2.
Screening COc1cc(C(=O)NCC(c2cccnc2)N2CCN(c3ccc(F)cc3)CC2)cc(OC)c1OC (stereo not given) returned NTR1 ag 0, UBC9 SUMO inh 4, ALR H2O2 inh 55 and H9c2 protect 6.
COCCCNc1ccn2nc(-c3ccc(OCCN4CCOCC4)cc3)cc2n1 was read as H9c2 protect 0.
`CCOc1ccc(NC(=O)CSc2nnnn2CC(=O)O)cc1` gave NTR1 ag 0, UBC9 SUMO inh -2, ALR H2O2 inh -6 and H9c2 protect -3.
Screening COc1ccc(C(=O)O/N=C(/c2ccccc2)c2ccncc2)cc1OC returned NTR1 ag 1, UBC9 SUMO inh 20, ALR H2O2 inh 1 and H9c2 protect 59*.
For COc1ccc(C)cc1NCc1cccc(OC)c1OC the results were NTR1 ag -1, UBC9 SUMO inh -21, ALR H2O2 inh 57 and H9c2 protect -2.
Cc1cc(C)cc(NC(=O)C2CCCN(S(=O)(=O)c3cnc[nH]3)C2)c1 (stereo not given) was read as NTR1 ag 3, UBC9 SUMO inh -5, ALR H2O2 inh 42 and H9c2 protect -1.
`O=C(N/N=C/c1ccccn1)c1ccc(N/N=C/c2ccccn2)cc1` gave NTR1 ag 1, UBC9 SUMO inh 13, ALR H2O2 inh 99* and H9c2 protect 1.
Cc1cc(Nc2ccc3c(c2)OCCO3)c2ccccc2n1 was read as NTR1 ag 2, UBC9 SUMO inh 17 and H9c2 protect 18.
COc1ccccc1N1C(=O)CC(N2CCN(c3ccc(F)cc3)CC2)C1=O (stereo not given) was read as NTR1 ag 2, UBC9 SUMO inh 11, ALR H2O2 inh 97* and H9c2 protect -1.
Screening Cc1cc(CNC(=O)COC(=O)Cn2[nH]c(=O)c3ccccc3c2=O)cc(C)c1O returned NTR1 ag 2 and H9c2 protect 104*.
Screening Cc1cccc(N2CCN(C(=O)C3CCCN(S(=O)(=O)c4cnc[nH]4)C3)CC2C)c1 (stereo not given) returned NTR1 ag 0, UBC9 SUMO inh 10, ALR H2O2 inh 99* and H9c2 protect 0.
Cc1ccc(/C=C2\C(=N)N3N=C(CC(=O)N4CCOCC4)SC3=NC2=O)o1 was read as NTR1 ag -1, UBC9 SUMO inh -1, ALR H2O2 inh 92* and H9c2 protect 4.
For CCN1C(=S)SC(=O)C1=C1C=C(C)N(CCOC)C(C)=C1 the results were UBC9 SUMO inh 27.
For Cc1ccccc1NC(=O)Cc1cccc(C(F)(F)F)c1 the results were NTR1 ag -1, UBC9 SUMO inh -3, ALR H2O2 inh -2 and H9c2 protect 4.
Screening CC(=O)c1ccccc1NC(=O)COC(=O)c1ccccc1NC(=O)c1ccccc1 returned NTR1 ag 2, UBC9 SUMO inh -11, ALR H2O2 inh 3 and H9c2 protect 4.
Screening Cc1ccc(O)c(CNCCNCc2cc(C)ccc2O)c1 returned NTR1 ag -2, ALR H2O2 inh 61 and H9c2 protect 65*.
`COc1ccc2oc(=O)c(C(=O)NCC3CCCO3)cc2c1` (stereo not given) gave NTR1 ag 3, UBC9 SUMO inh 52*, ALR H2O2 inh -19 and H9c2 protect -4.
Screening CCC(C)NC(=O)c1ccc2nc(-c3ccc(OC)c(OC)c3)c(-c3ccc(OC)c(OC)c3)nc2c1 (stereo not given) returned NTR1 ag 2, UBC9 SUMO inh -2, ALR H2O2 inh -3 and H9c2 protect 71*.
CC(=O)c1ccc(NC(=O)C(C)n2nc(-c3ccccc3)c3cc(Cl)ccc32)cc1 (stereo not given) was read as NTR1 ag 6, UBC9 SUMO inh 7, ALR H2O2 inh -8 and H9c2 protect 3.
`COc1ccccc1-c1cc(NC=O)c2ncc(-c3cccc(C(C)=O)c3)n2c1` gave H9c2 protect 60*.
For O=C(CN1C(=O)CCC1=O)Nc1nc(-c2ccccn2)cs1 the results were NTR1 ag 0, UBC9 SUMO inh -7, ALR H2O2 inh -22 and H9c2 protect 52*.
`COc1ccc(CNC(=O)c2oc3ccc(S(=O)(=O)N4CCOCC4)cc3c2C)cc1` gave NTR1 ag -1, UBC9 SUMO inh -7, ALR H2O2 inh -2 and H9c2 protect 12.
CCN1C(=O)/C(=C\N(C)C)NC1=S was read as NTR1 ag -2, UBC9 SUMO inh 0, ALR H2O2 inh 98* and H9c2 protect 13.
O=C(O)CC1S/C(=N/N=C/C=C/c2ccccc2)NC1=O (stereo not given) was read as NTR1 ag -1, UBC9 SUMO inh 7, ALR H2O2 inh -2 and H9c2 protect 0.
For CCN1C(=O)C(=O)N(CC(=O)c2cc(C)n(C3CC3)c2C)C1=O the results were NTR1 ag -2, ALR H2O2 inh 89* and H9c2 protect -2.
O=C(NC(=S)NNC(=O)c1ccccc1[N+](=O)[O-])c1ccc(Br)cc1 was read as NTR1 ag 2, UBC9 SUMO inh -17, ALR H2O2 inh 99* and H9c2 protect 11.
Screening COc1ccc2[nH]c(C(=O)N(C)c3ccc(F)cc3F)cc2c1 returned NTR1 ag 0, UBC9 SUMO inh 5, ALR H2O2 inh 0 and H9c2 protect -7.
`CN(CCO)c1nc(N)c2c(N)nc3c(c2c1C#N)CC(=O)N3Cc1cccs1` gave NTR1 ag -1, UBC9 SUMO inh 101*, ALR H2O2 inh -11 and H9c2 protect 24.
CCN(CC)C(=O)CSc1ncnc2c1nnn2-c1ccc(F)cc1 was read as NTR1 ag 0, UBC9 SUMO inh 4, ALR H2O2 inh -1 and H9c2 protect 0.

Source: PubChem BioAssay (several laboratories)
